Results as given in PubChem BioAssay (NCATS).
Inconclusive results are not listed. Activity calls are given as the source filed them. Unless noted, the call rests on the fitted dose curve; in most records, active means well fitted curve in the direction sought with a large enough effect; inconclusive means small, poorly fitted or top-dose-only effect, or another doubt; inactive means no such curve, though single readings can be large; an effect the other way counts as inactive or inconclusive.

Columns and labels:
[1] = S16 Schwann cell viability assay (CellTiter-Glo assay) (AID 624031);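 further: cellular ATP luminescence as a viability measure; nearly all actives have a fitted effect of over 70% in size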
In short: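 CellTiter-Glo ATP luminescence counter-screen in untransfected S16 rat Schwann cells, 24h compound exposure at 37 degree Celsius after overnight seeding (500-750 cells/well); response scaled between cell-free wells and DMSO (0% activity), curves classed by r2 and magnitude.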

[2] = S16 Schwann cell PMP22 intronic element beta-lactamase assay (AID 624044; calls by dose curve; further: nearly all actives have a fitted effect of over 15% in size; further: potency means the concentration at half of the fitted maximal effect); details: S16 rat Schwann cells, PMP22 element beta-lactamase FRET, 24 h; ratio activity, negative = inhibition: at 38.3 µM (top of the series)
In short: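 Rat S16 Schwann cells with beta-Lac driven by a PMP22 intronic element, compound-treated 24 h at 37 °C. LiveBLAzer FRET B/G read: 460 nm normalized to potassium clavulanate vs DMSO; 535 nm FRET as viability; concentration-effect curves classified.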

7G8 = assay: qHTS profiling for inhibitors of Plasmodium falciparum proliferation (AID 504749); further: nearly all actives have a fitted effect of over 60% in size; further: potency means the concentration at half of the fitted maximal effect; details: P. falciparum in erythrocytes, SYBR Green DNA, 72 h; series mostly up to 28.7 µM
In short: (§1)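 Readout was DNA-dye fluorescence from lysed cultures, ex 485/em 535 nm. Parasitized red cells had grown 72 h with compound; data scaled between 0.29 uM artemisinin and DMSO wells and corrected using vehicle-only plates.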

CP201 = assay: as above; details: P. falciparum in erythrocytes, SYBR Green DNA, 72 h; series mostly up to 28.7 µM
In short: as §1

CP203 = assay: as above; details: P. falciparum in erythrocytes, SYBR Green DNA, 72 h; series mostly up to 28.7 µM
In short: as §1

CP215 = assay: as above; details: P. falciparum in erythrocytes, SYBR Green DNA, 72 h; series mostly up to 28.7 µM
In short: as §1

CP247 = assay: as above; details: P. falciparum in erythrocytes, SYBR Green DNA, 72 h; series mostly up to 28.7 µM
In short: as §1

CP266 = assay: as above; details: P. falciparum in erythrocytes, SYBR Green DNA, 72 h; series mostly up to 28.7 µM
In short: as §1

CP268 = assay: as above; details: P. falciparum in erythrocytes, SYBR Green DNA, 72 h; series mostly up to 28.7 µM
In short: as §1

CP291 = assay: as above; details: P. falciparum in erythrocytes, SYBR Green DNA, 72 h; series mostly up to 28.7 µM
In short: as §1

CP297 = assay: as above; details: P. falciparum in erythrocytes, SYBR Green DNA, 72 h; series mostly up to 28.7 µM
In short: as §1

CP305 = assay: as above; details: P. falciparum in erythrocytes, SYBR Green DNA, 72 h; series mostly up to 28.7 µM
In short: as §1

CP325 = assay: as above; details: P. falciparum in erythrocytes, SYBR Green DNA, 72 h; series mostly up to 28.7 µM
In short: as §1

CP335 = assay: as above; details: P. falciparum in erythrocytes, SYBR Green DNA, 72 h; series mostly up to 28.7 µM
In short: as §1

DIV17 = assay: as above; details: P. falciparum in erythrocytes, SYBR Green DNA, 72 h; series mostly up to 28.7 µM
In short: as §1

GB4 = assay: as above; details: P. falciparum in erythrocytes, SYBR Green DNA, 72 h; series mostly up to 28.7 µM
In short: as §1

ICS = assay: as above; details: P. falciparum in erythrocytes, SYBR Green DNA, 72 h; series mostly up to 28.7 µM
In short: as §1

P93_24 = assay: as above; details: P. falciparum in erythrocytes, SYBR Green DNA, 72 h; series mostly up to 28.7 µM
In short: as §1

PAD = assay: as above; details: P. falciparum in erythrocytes, SYBR Green DNA, 72 h; series mostly up to 28.7 µM
In short: as §1

PC26 = assay: as above; details: P. falciparum in erythrocytes, SYBR Green DNA, 72 h; series mostly up to 28.7 µM
In short: as §1

Measured: Potency

O=C1[C@@H]2C[C@@H]3C[C@H]1C[C@@](O)(C3)C2
inactive: all assays above

CC(=O)NC1[C@H](O)C[C@@](O)(C(=O)O)O[C@H]1[C@H](O)[C@H](O)CO (some centres not stated)
inactive: all assays above

C=NC(C(=O)NC1C(=O)N2C1SC(C)(C)C2C(=O)O)c1ccccc1 (configuration not stated)
inactive: all assays above

CO[C@H]1OC2O[C@@]3(C)CC[C@H]4[C@H](C)CC[C@@H]([C@H]1C)[C@@]24OO3 (some centres not stated)
inactive: [1] | [2]
active: 7G8 2.2 nM | CP201 75.7 nM | CP203 30.1 nM | CP215 30.1 nM | CP247 25.1 nM | CP266 67.5 nM | CP268 21.3 nM | CP291 26.9 nM | CP297 23.9 nM | CP305 15.1 nM | CP325 15.1 nM | CP335 23.9 nM | DIV17 12 nM | GB4 13.5 nM | ICS 4.5 nM | P93_24 10 nM | PAD 20 nM | PC26 15.1 nM

OC[C@@H]1O[C@](CO)(O[C@H]2O[C@H](CO)[C@@H](O)[C@H](O)[C@H]2O)[C@H](O)[C@H]1O
inactive: all assays above

O=C1NC(=O)C2C3C=CC(C3)C12 (configuration not stated)
not listed: [1]
inactive: all other assays above

CCCCCCCCCCCC(=O)OCC(O)C1OCC(O)C1O (configuration not stated)
not listed: [2]
inactive: all other assays above

COc1cccc(OC)c1C(=O)NC1C(=O)N2C1SC(C)(C)C2C(=O)O (configuration not stated)
inactive: all assays above

C[C@]12CC[C@@H]3c4ccc(O)cc4CC[C@H]3[C@@H]1C[C@H](O)C2O (some centres not stated)
inactive: all assays above

CC[C@@]1(O)C[C@H](O[C@H]2C[C@@H](N(C)C)[C@@H](O[C@H]3C[C@@H](O)[C@@H](O[C@H]4CCC(=O)[C@@H](C)O4)[C@@H](C)O3)[C@@H](C)O2)c2c(cc3c(c2O)C(=O)c2c(O)cccc2C3=O)[C@H]1C(=O)OC
active: [2] 199 nM | 7G8 39.8 nM | CP201 1510 nM | CP203 849 nM | CP215 849 nM | CP247 251 nM | CP266 1200 nM | CP268 953 nM | CP291 849 nM | CP297 953 nM | CP305 601 nM | CP325 849 nM | CP335 169 nM | DIV17 478 nM | GB4 601 nM | ICS 44.7 nM | P93_24 316 nM | PAD 178 nM | PC26 1200 nM

CCCC[C@H](O)c1ccccc1
inactive: all assays above

CC(=O)OCC(=O)[C@@]1(O)CCC2C3CCC4=CC(=O)C=CC4(C)C3C(O)C[C@]21C (some centres not stated)
inactive: all assays above

OCC1O[C@@H](O[C@@H]2C(CO)OC(O)C(O)C2O)C(O)C(O)C1O (some centres not stated)
inactive: all assays above

NC[C@@H]1O[C@H](OC2[C@@H](CO)O[C@@H](OC3[C@H](O)[C@H](N)C[C@H](N)[C@H]3OC3O[C@H](CO)[C@@H](O)[C@H](O)[C@@H]3N)[C@H]2O)C(N)[C@H](O)[C@@H]1O (some centres not stated)
inactive: all assays above

CCC(C(=O)O)C1OC(C(C)C(O)C(C)C(=O)C(CC)C2OC3(C=CC(O)C4(CCC(C)(C5CCC(O)(CC)C(C)O5)O4)O3)C(C)CC2C)C(C)CC1C (configuration not stated)
active: [2] 6300 nM | 7G8 79.4 nM | CP201 95.3 nM | CP203 37.9 nM | CP215 60.1 nM | CP247 112 nM | CP266 151 nM | CP268 75.7 nM | CP291 60.1 nM | CP297 135 nM | CP305 53.6 nM | CP325 84.9 nM | CP335 42.6 nM | DIV17 75.7 nM | GB4 53.6 nM | ICS 89.1 nM | P93_24 178 nM | PAD 224 nM | PC26 75.7 nM

CCN1CCN(C(=O)NC(C(=O)NC2C(=O)N3C(C(=O)O)=C(CSc4nnnn4C)CSC23)c2ccc(O)cc2)C(=O)C1=O (configuration not stated)
not listed: [2]
inactive: all other assays above

O=C1CC[C@H](C(=O)N[C@@H]2C[C@H]2c2ccccc2)N1
inactive: all assays above

CC1OC(OC2CCC3(C)C(CCC4C3CC(O)C3(C)C(C5=CC(=O)OC5)CCC43O)C2)CC(O)C1OC1CC(O)C(OC2CC(O)C(OC3OC(CO)C(O)C(O)C3O)C(C)O2)C(C)O1 (configuration not stated)
not listed: PC26
inactive: all other assays above

CC(c1ncncc1F)[C@](O)(Cn1cncn1)c1ccc(F)cc1F (some centres not stated)
inactive: all assays above

CO/N=C(/C(=O)N[C@@H]1C(=O)N2C(C(=O)O)=C(CSC(=O)c3ccco3)CSC12)c1csc(N)n1 (some centres not stated)
not listed: CP305 | GB4
inactive: all other assays above

Cc1onc(-c2c(F)cccc2Cl)c1C(=O)NC1C(=O)N2C1SC(C)(C)C2C(=O)O (configuration not stated)
inactive: all assays above
